Some test systems named below: HCT-15 colon; HT29 colon; SNB-75 CNS; U251 CNS; UACC-62 melanoma; LOX IMVI melanoma; SK-MEL-2 melanoma; EKVX NSCLC; SN12C renal; UO-31 renal; TK-10 renal; ACHN renal; CAKI-1 renal; A498 renal; CCRF-CEM leukemia; MOLT-4 leukemia; PC-3 prostate; SK-MEL-5 melanoma; SK-MEL-28 melanoma; SNB-19 CNS.
Common to all, as to test: NCI-60 one-dose screen, 48 h (100 = growth as untreated, 0 = no growth, -100 = all killed)
Holding throughout (conditions): 10 µM unless noted

Structures are written as SMILES. Values joined by “and” are separate entries in the source; they are usually repeats but may differ in a detail not shown here. Identical values can stand only once. About 83,000 compounds went through this panel and 20% of them were active in at least one assay; those are over-represented in the sample as a whole.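 Negative percent growth values reflect cell death: -40 means 40% of the cells present at the start died, and -100 means all died.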 Values without a mark were called inactive. Active and inactive are the calls of the source. The calls were made as follows: active = growth percent below 10; inactive = the rest.

As for `O=C(Oc1cccc2cccnc12)c1ccccc1`, the growth is 77.6% and 101% in the assay on HCT-15 colon; 87.1% and 99.8% with HT29 colon; 85.4% and 96.2% in the assay on SNB-75 CNS; 82.8% and 113% with U251 CNS; 97.6% and 106% with UACC-62 melanoma; 70% and 100% in the assay on LOX IMVI melanoma. Besides, the growth in the assay with SK-MEL-2 melanoma is 110% and 96.7%; in the assay on EKVX NSCLC, 91% and 107%; with SN12C renal it was 86% and 104%; with UO-31 renal it was 78.6% and 82%; in the assay on TK-10 renal it was 106% and 107%; with ACHN renal, 96.5% and 104%. Also, the growth in the assay with CAKI-1 renal is 89.7%; in the assay on A498 renal, 117%; in the assay on CCRF-CEM leukemia it was 23.7% and 102%; in the assay on MOLT-4 leukemia, 80%.

Regarding `CCC(CC)COC(=O)c1ccc(O)c(O)c1`, the growth was 49.2% in the assay on HCT-15 colon; 96.8% with HT29 colon; 75% in the assay with SNB-75 CNS; 50.9% in the assay with U251 CNS; 33.8% in the assay with PC-3 prostate; 83.3% in the assay on SK-MEL-5 melanoma. Besides, the growth with UACC-62 melanoma is 76.8%; in the assay on LOX IMVI melanoma it was 69.2%; in the assay on SK-MEL-28 melanoma it was 95.1%; in the assay on SK-MEL-2 melanoma, 85.6%; in the assay on EKVX NSCLC it was 93.7%; in the assay on SN12C renal, 45.8%. In addition, the growth in the assay with UO-31 renal was 26.3%; in the assay on TK-10 renal, 82.5%; in the assay on ACHN renal it was 72.5%; with CAKI-1 renal it was 40.6%; with CCRF-CEM leukemia it was 15.2%.

On to `CN(C)c1ccc(N=Nc2cccc3ccccc23)cc1`, for which the growth with HCT-15 colon is 93.1%; in the assay with HT29 colon it was 93.5%; in the assay on SNB-75 CNS it was 76.4%; in the assay on U251 CNS, 88.6%; in the assay on PC-3 prostate, 75.9%; in the assay on SK-MEL-5 melanoma it was 93.9%. The growth was 84.2% in the assay with UACC-62 melanoma; 96.3% in the assay on LOX IMVI melanoma; 103% in the assay with SK-MEL-28 melanoma; 100% with SK-MEL-2 melanoma; 71.7% in the assay with EKVX NSCLC; 92.9% in the assay on SN12C renal. Besides, the growth in the assay with UO-31 renal was 57.5%; in the assay on TK-10 renal it was 80.9%; in the assay on ACHN renal, 91.3%; with CAKI-1 renal, 90.2%; in the assay with CCRF-CEM leukemia it was 81.6%; in the assay with MOLT-4 leukemia it was 84.3%.

Consider `Cc1ccc(C(=Nc2ccccc2)N=P(c2ccccc2)(c2ccccc2)c2ccccc2)cc1`, for which the growth in the assay on HCT-15 colon was 2.78% (active); with HT29 colon, 2.74% (active); in the assay on SNB-75 CNS, 15.6%; with U251 CNS, -7.18% (active); in the assay on SK-MEL-5 melanoma, -96.6% (active); in the assay on UACC-62 melanoma it was -78.5% (active). Also, the growth in the assay with LOX IMVI melanoma is -82.9% (active); in the assay on SK-MEL-28 melanoma, -48.6% (active); in the assay with SK-MEL-2 melanoma, -51.8% (active); in the assay with EKVX NSCLC, -16.8% (active); in the assay on SN12C renal, -10.1% (active); in the assay on UO-31 renal, -79.6% (active). Also, the growth in the assay with TK-10 renal is -23.4% (active); in the assay on ACHN renal it was 2.97% (active); in the assay on CAKI-1 renal, -32.1% (active); with CCRF-CEM leukemia it was -30.2% (active); in the assay on MOLT-4 leukemia, 1.64% (active).

Consider `Cc1ccc2c(ccc3c[n+]4c5ccccc5ccc4n32)c1`, for which the growth is 79.6% in the assay on HCT-15 colon; 8.52% (active) with HT29 colon; 8.15% (active) with SNB-75 CNS; 2.91% (active) in the assay with SNB-19 CNS; -12.4% (active) in the assay on U251 CNS; -81% (active) in the assay with SK-MEL-5 melanoma. Also, the growth with UACC-62 melanoma is -48.9% (active); with SK-MEL-28 melanoma it was -28.1% (active); in the assay with SK-MEL-2 melanoma, -19.8% (active); with EKVX NSCLC, 22.4%; in the assay with SN12C renal, 5.27% (active); with UO-31 renal, 51%. The growth in the assay with TK-10 renal was 58.6%; in the assay with ACHN renal, 46.9%; in the assay on CAKI-1 renal it was 67.8%; with CCRF-CEM leukemia it was 19.2%; with MOLT-4 leukemia, 8.93% (active).

In the case of `CNC(=O)N/N=C/c1ccc([N+](=O)[O-])o1`, the growth is 107% in the assay with HCT-15 colon; 102% in the assay on HT29 colon; 114% in the assay on SNB-75 CNS; 96.9% in the assay on U251 CNS; 92.7% in the assay on PC-3 prostate; 98.6% in the assay with SK-MEL-5 melanoma. In addition, the growth was 88.9% with UACC-62 melanoma; 89.1% with LOX IMVI melanoma; 111% in the assay with SK-MEL-28 melanoma; 97.1% with SK-MEL-2 melanoma; 107% with EKVX NSCLC; 90.5% in the assay with UO-31 renal. Moreover, the growth with TK-10 renal was 111%; in the assay with ACHN renal, 106%; in the assay on CAKI-1 renal, 114%; with A498 renal, 102%; with CCRF-CEM leukemia, 96.8%; in the assay with MOLT-4 leukemia, 82.7%.

For the compound `CN(C)CCOc1ccc2c(c1)C(=O)/C(=C\c1ncc([N+](=O)[O-])n1C)C2`, the growth in the assay with HCT-15 colon was -10.2% (active); in the assay with HT29 colon, -32.6% (active); with SNB-75 CNS, -86.6% (active); with SNB-19 CNS, -39.2% (active); in the assay with U251 CNS it was -14.4% (active); in the assay with PC-3 prostate, -11.2% (active). Also, the growth is -59.7% (active) with UACC-62 melanoma; -71.2% (active) with SK-MEL-28 melanoma; -72.5% (active) in the assay on SK-MEL-2 melanoma; -18.9% (active) in the assay with EKVX NSCLC; -36.7% (active) in the assay with UO-31 renal; -9.94% (active) with TK-10 renal. Moreover, the growth with ACHN renal is -31.9% (active); in the assay with CAKI-1 renal it was -19.2% (active); in the assay on A498 renal it was -88% (active); in the assay with CCRF-CEM leukemia, -61.1% (active); in the assay on MOLT-4 leukemia it was -32.1% (active).

For `O=C(Nc1cccc(Br)c1)Oc1ccc(Cl)c2cccnc12`, the growth in the assay with HCT-15 colon was 10.9% [100 µM]; with HT29 colon, 70.5% [100 µM]; in the assay on SNB-75 CNS, 3.16% [100 µM] (active); in the assay on SNB-19 CNS, 27.8% [100 µM]; with U251 CNS it was 20.2% [100 µM]; in the assay on SK-MEL-5 melanoma, 9.3% [100 µM] (active). Also, the growth in the assay on UACC-62 melanoma is -30.4% [100 µM] (active); with SK-MEL-2 melanoma, 17% [100 µM]; in the assay with EKVX NSCLC it was -18.3% [100 µM] (active); in the assay with UO-31 renal it was 13.9% [100 µM]; with TK-10 renal it was 170% [100 µM]; in the assay on ACHN renal, 10.1% [100 µM]. For the same compound, the growth in the assay with CAKI-1 renal is 47% [100 µM]; in the assay with CCRF-CEM leukemia it was 10.7% [100 µM]; in the assay on MOLT-4 leukemia, 2% [100 µM] (active).

The values above are taken from PubChem BioAssay (NCI).
